Source: PubChem BioAssay AID2284339 (EPA ToxCast)
Several values for one entry are separate records, joined by “and”; a condition that tells them apart may be missing. Equal entries are not always repeated. Activity calls are given as the source filed them. How the source made its calls: active means hit-call score of the fitted dose curve at least 0.9, where 1 is the maximum; inactive means score below 0.9.

What follows are compounds tested on NCBI gene 100038242 (assay: CCTE_GLTED_xDIO3: CCTE's Xenopus Iodothyronine Deiodinase Type 3 (xDIO3) Inhibition Assay, Great Lakes Toxicology and Ecology Division (GLTED) Lab).
Description: CCTE_GLTED_xDIO3 is a cell-free, single-readout assay designed to test the inhibitory activity of chemicals toward Xenopus (frog) iodothyronine Deiodinase Type 3 (DIO3) enzyme. Enzyme is incubated in presence of test chemical for 3 hours during which uninhibited enzyme liberates free iodide from substrate. Free iodide is measured in a second step using the Sandell-Kolthoff method.CCTE_GLTED_xDIO3 is the assay component measured from the CCTE_GLTED_xDIO assay. It is designed to make measurements of enzyme activity, a form of enzyme reporter, as detected with absorbance signals by spectrophotometry.Data from the assay component CCTE_GLTED_xDIO3 was analyzed at the assay endpoint CCTE_GLTED_xDIO3 in the positive analysis fitting direction relative to DMSO as the negative control and baseline of activity. Using a type of enzyme reporter, loss-of-signal activity can be used to understand deiodinase Type 3 activity. To generalize the intended target to other relatable targets, this assay endpoint is annotated to the 'deiodinase' intended target family, where the subfamily is 'deiodinase Type 3'.
[…]

Compound | AC50
C=CC(=O)OCC(F)(F)C(F)F | 19.8 µM (active)
COC(=O)C(F)(F)C(F)(F)OC(F)(C(F)(F)F)C(F)(F)OC(F)=C(F)F (stereo not given) | 7.65 µM (active)
O=S(=O)(O)C(F)(F)C(F)(F)C(F)(F)C(F)(F)C(F)(F)C(F)(F)C(F)(F)C(F)(F)F | 142 µM (active) and 160 µM (active)
O=C(O)C(F)(F)C(F)(F)C(F)(F)C(F)(F)C(F)(F)C(F)(F)C(F)(F)C(F)(F)C(F)(F)F | 147 µM (active)
O=C(O)C(F)(F)C(F)(F)C(F)(F)C(F)(F)C(F)(F)C(F)(F)C(F)(F)C(F)(F)C(F)(F)C(F)(F)F | 27.7 µM (active)
